Results from PubChem BioAssay (NCATS).
Records with an inconclusive call do not appear. Calls of active or inactive are those of the source. Calls come from the whole dose curve; as a rule, active = well fitted curve in the direction sought with a large enough effect; inconclusive = small, poorly fitted or top-dose-only effect, or another doubt; inactive = no such curve, though single readings can be large; an effect the other way counts as inactive or inconclusive.

How the values were obtained:
[1] = MultiTox-Fluor Cytotoxicity Assay - LYMP1-002 - Live Cells (AID 955)
In short: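 Cytotoxicity in the human lymphoblastoid line LYMP1-002 is measured as loss of live-cell protease activity after 16 h treatment in complete culture medium. AC50 is derived from Hill-equation fits of qHTS concentration-response data.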

[2] = MultiTox-Fluor Cytotoxicity Assay - LYMP1-002 - Dead Cells (AID 960); note: nearly all actives have a fitted effect of over 60% in size
In short: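 Acute cytotoxicity in a human lymphoblastoid line is scored as rising dead-cell protease signal after 16 hr exposure at 37 C, measured fluorometrically (485/520).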

[3] = MultiTox-Fluor Cytotoxicity Assay - LYMP1-003 - Dead Cells (AID 961); note: nearly all actives have a fitted effect of over 70% in size
In short: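 LYMP1-003 human lymphoblastoid cells (2500/well) exposed to compound 16 h at 37 C in complete medium; dead-cell protease read with bis-AAF-R110 fluorescence (Ex/Em 485/520) after 60 min at room temperature. Normalized to DMSO and 15 uM tetraoctylammonium bromide; AC50 from Hill fit.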

[4] = Cell Viability - LYMP2-003 (AID 965);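 note: cells exposed to compounds for 24 h before reading; nearly all actives have a fitted effect of over 50% in size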
In short: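 qHTS, human lymphoblastoid line, 2500 cells/well, complete medium. 24 h drug, 37 C. ATP-based luminescent readout; Hill-fit AC50.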

[5] = Cell Viability - LYMP2-011 (AID 969); note: nearly all actives have a fitted effect of over 60% in size
In short: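 Acute toxicity is scored as a concentration-dependent drop in intracellular ATP of a human lymphoblastoid line after 24 hr treatment. Values are AC50s modeled with the Hill equation.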

[6] = Cell Viability - LYMP2-013 (AID 970);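 note: cells exposed to compound for 24 h at 37 °C; nearly all actives have a fitted effect of over 55% in size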
In short: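 Acute toxicity was measured in human lymphoblastoid cells (2500/well) exposed to compound titrations for 24 hr, with ATP luminescence (CellTiter-Glo) as read-out and AC50 fitted by Hill equation.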

[7] = Cell Viability - LYMP2-015 (AID 971); note: nearly all actives have a fitted effect of over 55% in size
In short: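 Acute toxicity was scored as a concentration-dependent drop in intracellular ATP in lymphoblastoid cells after 24 hr compound exposure in complete medium. Detection used CellTiter-Glo luciferase luminescence.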

[8] = Cell Viability - LYMP2-017 (AID 972);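 note: cells exposed to compound for 24 hours at 37 °C; nearly all actives have a fitted effect of over 55% in size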
In short: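 Steps: plate 2500 lymphoblastoid cells per well; incubate 5 hr at 37 C; add compound across a concentration series and incubate 24 hr at 37 C; add CellTiter-Glo and read luminescence after 30 min at room temperature; fit Hill curves for AC50.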

[9] = Cell Viability - LYMP2-019 (AID 973);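 note: cells exposed to compound for 24 h at 37 °C; nearly all actives have a fitted effect of over 55% in size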
In short: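 Cells plated at 2500/well and allowed 5 hr at 37 C before compound addition. After 24 hr incubation, CellTiter-Glo reagent was added, plates sat 30 min at room temperature, and luminescence was recorded.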

[10] = Cell Viability - LYMP2-021 (AID 974)
In short: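 Concentration-response cytotoxicity in a human lymphoblastoid line: 24 hr treatment at 37 C in complete culture medium, tetraoctylammonium bromide as positive control, luminescent ATP quantitation as viability measure.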

[11] = Cell Viability - LYMP2-023 (AID 975)
In short: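 Concentration-dependent drop in intracellular ATP measures acute cytotoxicity in a human lymphoblastoid line treated for 24 hours in complete culture medium. AC50 values are taken from Hill-equation fits of qHTS data.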

[12] = Cell Viability - LYMP2-006 (AID 978); note: nearly all actives have a fitted effect of over 60% in size
In short: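 In this cytotoxicity screen, the human lymphoblastoid line grew in complete medium with test compounds for 24 hr at 37 C. Cellular ATP served as the viability signal.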

[13] = Cell Viability - LYMP2-007 (AID 979);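 note: cells exposed to compound for 24 h before reading; nearly all actives have a fitted effect of over 60% in size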
In short: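 Acute toxicity is scored as a concentration-dependent fall in intracellular ATP in human lymphoblastoid cells treated 24 hr at 37 C, measured by luciferase luminescence; Hill-equation modelling yields AC50.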

[14] = Cell Viability - LYMP2-008 (AID 980); note: nearly all actives have a fitted effect of over 60% in size
In short: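 Acute cytotoxicity is scored as concentration-dependent loss of cellular ATP in a human lymphoblastoid line after 24 hr treatment at 37 C. ATP is quantified by luciferase luminescence.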

[15] = Cell Viability - LYMP2-010 (AID 981)
In short: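 Acute toxicity is scored as a concentration-dependent loss of cellular ATP in human lymphoblastoid cells after 24 hr compound exposure in complete medium. Tetraoctylammonium bromide is the positive control.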

[16] = Cell Viability - LYMP2-012 (AID 982)
[17] = Cell Viability - LYMP2-016 (AID 984)
In short: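 Concentration-dependent ATP depletion measured in LYMP2-016 lymphoblastoid cells, 24 h, 37 C; luciferase-based luminescent detection; Hill-equation AC50.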

[18] = Cell Viability - LYMP2-018 (AID 985);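 note: compound exposure lasted 24 hr at 37 °C; nearly all actives have a fitted effect of over 50% in size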
In short: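 Acute cytotoxicity is scored as a concentration-dependent drop in intracellular ATP after 24 hr exposure of the lymphoblastoid line in complete culture medium, measured by luciferase luminescence. Potency is expressed as AC50 from Hill modelling.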

[19] = Cell Viability - LYMP2-020 (AID 986)
In short: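 Acute cytotoxicity in a human lymphoblastoid line is scored as a concentration-dependent fall in cellular ATP after 24 hr at 37 C in complete medium. The positive control is tetraoctylammonium bromide, and potency is given as Hill-fit AC50.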

[20] = Cell Viability - LYMP2-024 (AID 988); note: nearly all actives have a fitted effect of over 60% in size
In short: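 Acute toxicity is measured as concentration-dependent loss of intracellular ATP in a human lymphoblastoid line treated 24 hours at 37 C. Luciferase luminescence quantifies ATP; AC50 values come from standard Hill-equation modelling.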

Measured: Potency
Potency is the fitted concentration of half-maximal effect.

C=CC(=O)OCC(CO)(COC(=O)C=C)COC(=O)C=C
active: [1] 3.98 µM | [2] 3.16 µM | [3] 7.94 µM | [4] 3.98 µM | [5] 5.01 µM | [6] 5.01 µM | [7] 5.01 µM | [8] 5.01 µM | [9] 3.98 µM | [10] 3.98 µM | [11] 6.31 µM | [12] 5.01 µM | [13] 5.01 µM | [14] 5.01 µM | [15] 3.98 µM | [16] 3.98 µM | [17] 5.01 µM | [18] 3.98 µM | [19] 3.98 µM | [20] 3.16 µM

O=Nc1ccc(Nc2ccccc2)cc1
active: [1] 6.31 µM | [2] 3.98 µM | [3] 5.01 µM | [4] 7.94 µM | [5] 7.94 µM | [6] 10 µM | [7] 3.98 µM | [8] 6.31 µM | [9] 3.98 µM | [10] 5.01 µM | [11] 6.31 µM | [12] 7.94 µM | [13] 5.01 µM | [14] 7.94 µM | [15] 5.01 µM | [16] 7.94 µM | [17] 6.31 µM | [18] 3.98 µM | [19] 5.01 µM | [20] 2.51 µM

c1cc(OCC2CO2)cc(OCC2CO2)c1 (stereo not given)
active: [1] 31.6 µM | [2] 25.1 µM | [3] 39.8 µM | [4] 25.1 µM | [5] 39.8 µM | [6] 50.1 µM | [7] 39.8 µM | [8] 39.8 µM | [9] 39.8 µM | [10] 39.8 µM | [11] 50.1 µM | [12] 39.8 µM | [13] 39.8 µM | [14] 39.8 µM | [15] 31.6 µM | [16] 31.6 µM | [17] 25.1 µM | [18] 31.6 µM | [19] 39.8 µM | [20] 39.8 µM
